# PD-1 reverse act: reversal of PD-1 mediated T-cell inhibition | primary human CD4 T cells, PD-L1 beads, CellTiter-Glo 96 h | activation, % (concentration not given with the values) | 29,000 tested, under 10 active; call rule not given here;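 further: 0% = median vehicle wells and 100% = positive control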
# NOMO-1 viab: STK33 inhibitor candidate reducing NOMO-1 cell viability. NOMO-1 AML viability, CellTiter-Glo luminescence, 72 h. inhibition, % (concentration not given with the values). actives 7.5% (n = 37,000). AID 2330; in the data active means inhibition above about 80%
# STK33 kin inh: blocks human STK33 kinase activity; ADP-Glo luminescence, MBP substrate; AID 2322; inhibition, % at 12.5 µM; actives 0.44% (n = 27,000); in the data active means inhibition above about 20%
# Target sequence (Q9BYT3 whole entry, looked up): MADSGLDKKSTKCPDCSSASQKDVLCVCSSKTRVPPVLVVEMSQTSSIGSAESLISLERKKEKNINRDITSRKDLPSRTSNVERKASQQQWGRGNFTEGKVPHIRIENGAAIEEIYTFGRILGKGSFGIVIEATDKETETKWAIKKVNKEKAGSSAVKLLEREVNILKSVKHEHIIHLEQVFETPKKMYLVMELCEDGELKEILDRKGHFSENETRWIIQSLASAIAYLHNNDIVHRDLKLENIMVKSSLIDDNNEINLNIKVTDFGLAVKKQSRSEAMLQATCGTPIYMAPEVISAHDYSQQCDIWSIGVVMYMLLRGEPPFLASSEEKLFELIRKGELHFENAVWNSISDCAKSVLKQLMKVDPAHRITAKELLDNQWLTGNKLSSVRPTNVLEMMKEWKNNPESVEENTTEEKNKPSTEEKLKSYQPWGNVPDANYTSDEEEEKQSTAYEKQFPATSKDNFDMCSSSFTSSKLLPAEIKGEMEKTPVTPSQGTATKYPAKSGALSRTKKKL
# Starred values were filed as active, the others as inactive; ? = inconclusive; . = not tested or not shown. The full list was thinned out, with hits kept by preference.
SMILES,PD-1 reverse act,NOMO-1 viab,STK33 kin inh
COc1ccc(S(=O)(=O)N(C)C[C@H]2OCCCC[C@@H](C)Oc3ccc(NS(=O)(=O)c4ccc(Cl)cc4)cc3C(=O)N([C@H](C)CO)C[C@@H]2C)cc1,.,65.3,.
CSC1=NC2(CCCCC2)NC2=C1CCCC2,7.2,20.5,.
Cc1ccc(Cl)cc1N(CC(=O)Nc1ccc(I)cc1)S(C)(=O)=O,-2.4,65.6,-0.8
CC1CC(=O)C2=C(CCC34OC23C(=O)c2cccc(O)c2C4O)C1 (stereo not drawn),-1.8,99.7*,-5.3
O=c1cc(O)c2sc3nc(-c4cccnc4)c4c(c3c2[nH]1)CCCC4,-0.3,106.0*,.
Cc1cccc(C)c1N(CC(=O)Nc1ccc(Br)cc1)S(C)(=O)=O,-1.3,0.0,2.3
C[C@@H]1CN([C@H](C)CO)C(=O)c2cccc(NC(=O)c3ccc(-c4nccs4)cc3)c2O[C@H]1CN(C)Cc1ccc(C(F)(F)F)cc1,.,84.0*,.
CSc1nc(C)cc(OCC(=O)Nc2ccc(Cl)cc2)n1,-0.9,16.0,-3.3
O=C(CSc1nc2[nH]ncc2c(=O)n1-c1ccccc1)Nc1nsc(-c2ccccc2)n1,.,18.3,4.5
CCc1cccc(C)c1NC(=O)CNS(=O)(=O)c1ccc(Cl)cc1,0.2,-8.2,0.5
Cc1ccc(S(=O)(=O)Nc2ccc3c(c2)CC(=O)N([C@@H](C)CO)C[C@H](C)[C@@H](CN(C)Cc2ccc(Cl)c(Cl)c2)O3)cc1,1.4,128.3*,10.1
COc1ccc(NC(=O)c2ccc(OC(C)C(=O)O)cc2)cc1Cl (stereo not drawn),.,-9.7,-0.6
COc1ccc(N2Cc3ccccc3C3(CCOCC3)C2=N)cc1,-1.2,39.1,-4.3
O=C(O)CCc1ccc(F)cc1,0.6,-17.4,.
CC(C)NC(=O)Nc1cccc2c1O[C@@H](CN(C)Cc1ccc(Cl)c(Cl)c1)[C@@H](C)CN([C@H](C)CO)C2=O,0.4,40.6,.
CCc1nc(SCC(=O)Nc2c(Cl)cccc2Cl)c(C#N)c(C(F)(F)F)c1C,2.0,-0.5,2.9
Cc1cc(C(=O)CSc2ncnc3sc4c(c23)CCCC4)c(C)n1Cc1ccco1,0.2,29.6,.
Cc1nc(NCCN2CCOCC2)c2sc3nc4c(cc3c2n1)COC(C)(C)C4,1.8,7.9,.
C[C@H](CO)N1C[C@H](C)[C@@H](CN(C)Cc2ccc(C(F)(F)F)cc2)Oc2c(NC(=O)Nc3ccc(C(F)(F)F)cc3)cccc2C1=O,-4.3,105.5*,.
COc1ccc(OCC(=O)Nc2cc(-c3nnc(OC)c4ccccc34)ccc2N2CCCCC2)cc1,2.4,89.1*,3.5
COc1ccc(NC(=O)Nc2ccc3c(c2)C(=O)N([C@H](C)CO)C[C@@H](C)[C@H](CN(C)Cc2ccc(-c4ccccc4)cc2)O3)cc1,-2.7,119.2*,.
C[C@H]1CN([C@@H](C)CO)C(=O)Cc2cc(NC(=O)Nc3ccc(C(F)(F)F)cc3)ccc2O[C@H]1CN(C)S(=O)(=O)c1cccs1,-3.5,128.1*,-0.7
O=C(Nc1ccc(Cl)c(C(F)(F)F)c1)C(=S)NCc1ccco1,-0.2,66.9,.
COc1ccc(CN(C)C[C@H]2Oc3ccc(NC(=O)Nc4ccc(F)cc4)cc3C(=O)N([C@H](C)CO)C[C@H]2C)cc1,-1.2,5.5,.
C[C@H](CO)N1C[C@H](C)[C@H](CN(C)Cc2ccc(C(F)(F)F)cc2)Oc2ccc(NC(=O)Nc3ccc(C(F)(F)F)cc3)cc2CC1=O,-2.4,128.7*,-4.6
SMILES,PD-1 reverse act,NOMO-1 viab,STK33 kin inh
O=C(Oc1ccc(C2SCCS2)cc1)c1cccc(C(F)(F)F)c1,-1.1,3.3,-6.5
C[C@H](CO)N1C[C@H](C)[C@@H](CN(C)Cc2ccc(C(=O)Nc3ccccc3N)cc2)Oc2c(NS(=O)(=O)c3ccc(F)cc3)cccc2C1=O,-0.8,42.8,.
C[C@H]1CN([C@@H](C)CO)C(=O)Cc2cc(NC(=O)Cc3cn(C)c4ccccc34)ccc2O[C@H]1CN(C)Cc1ccc(C(=O)Nc2ccccc2N)cc1,-2.3,120.1*,.
CC1=CC(c2ccccc2)=C(C#N)C(=S)C1CC(=O)c1cccs1 (stereo not drawn),0.5,26.1,.
COc1cc(Cl)c(C)cc1NC(=O)CN(C)S(=O)(=O)c1ccccc1,.,.,2.1
C[C@H]1CN([C@@H](C)CO)C(=O)c2cccc(NC(=O)C3CCOCC3)c2O[C@@H]1CN(C)Cc1ccc(C(=O)Nc2ccccc2N)cc1,2.2,24.5,.
Cn1c(SCC(=O)Nc2ccc([N+](=O)[O-])cc2)nc2ccccc21,-2.0,17.9,0.6
COc1ccc(NC(=O)Nc2ccc3c(c2)C(=O)N([C@H](C)CO)C[C@H](C)[C@@H](CN(C)Cc2ccc(Cl)c(Cl)c2)OCCCC[C@@H](C)O3)cc1,.,43.4,2.0
C[C@@H]1CN([C@H](C)CO)C(=O)Cc2cc(NS(=O)(=O)c3ccccc3)ccc2O[C@H]1CN(C)Cc1ccc(Cl)c(Cl)c1,0.2,111.1*,7.8
CC(C)c1ccc(NC(=O)CSc2nnc(-c3ccc(Br)cc3)n2C)cc1,1.0,-13.5,-0.6
COc1ccc(CN(C)C[C@@H]2Oc3ccc(NS(=O)(=O)c4ccc(OC)cc4)cc3C(=O)N([C@@H](C)CO)C[C@@H]2C)cc1,0.3,11.4,.
O=[N+]([O-])c1ccc(O)c(C(c2c[nH]c3ccccc23)c2c[nH]c3ccccc23)c1,0.6,16.0,-2.6
O=C(NCCNc1ccc(C(F)(F)F)cc1[N+](=O)[O-])c1ccc(F)cc1,-1.9,18.4,-3.0
CCc1cc2c3c(c(=O)oc2cc1OCc1cc(C(=O)O)oc1C)CCCC3,-0.2,12.6,1.6
C[C@@H]1CN([C@@H](C)CO)C(=O)Cc2cc(NC(=O)Nc3ccc(C(F)(F)F)cc3)ccc2O[C@@H]1CN(C)Cc1ccccc1,.,?,-1.6
O=C(CCCn1cc([N+](=O)[O-])cn1)Nc1cc(F)ccc1F,.,-8.4,1.6
C[C@@H]1CN([C@H](C)CO)C(=O)c2cccc(NC(=O)C3CCOCC3)c2O[C@@H]1CN(C)Cc1ccc(C(=O)Nc2ccccc2N)cc1,0.6,107.2*,.
CC(=O)Nc1[nH]c2c(c1C#N)CCCCC2,-0.2,-5.5,.
C/C1=C/CC(=O)C(C)C[C@H]2OC(=O)[C@H](C)C2[C@@H](O)C1 (stereo partly drawn),1.9,-10.0,-3.4
C[C@H]1CN([C@@H](C)CO)C(=O)c2cccc(NC(=O)Nc3ccc(F)cc3)c2O[C@@H]1CN(C)CC1CCCCC1,-3.6,?,.
C[C@@H]1CN([C@@H](C)CO)C(=O)c2cccc(NC(=O)Nc3ccccc3)c2O[C@H]1CN(C)CC1CCCCC1,.,93.1*,.
CS(=O)(=O)N(CC(=O)Nc1ccc(Oc2ccccc2)cc1)c1cc(Cl)c(Cl)cc1Cl,0.0,118.2*,2.0
CC1C[C@@]23CC4C(C)(C)[C@@]5(C[C@]4(CN2C1=O)N(C)C3=O)C(=O)Nc1c5ccc2c1C(=O)CC(C)(C)O2 (stereo partly drawn),-0.4,118.3*,-2.1
C[C@@H]1CN([C@@H](C)CO)C(=O)c2cc(NS(=O)(=O)c3ccc(Cl)cc3)ccc2O[C@H]1CN(C)Cc1ccc(Cl)c(Cl)c1,-0.8,118.6*,.
C=C1CC/C=C(/COC(C)=O)C(=O)C[C@@H]2[C@@H]1CC2(C)C,.,.,-13.8
CC(C(=O)Oc1cccc2cccnc12)N1C(=O)c2ccccc2C1=O (stereo not drawn),-16.4,127.3*,-1.9

# Screens as filed in PubChem.
